Shown are actives, neighbours in structure and some others; about 3.3% of the full set was active somewhere.
TPT1 inhibitor = C. albicans TPT1 enzyme inhibition; hit rate 0.81% among 300,000; AID 1962; recombinant caTPT1, FP RNA substrate dephosphorylation; inhibition, % at 5 µM;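 active = inhibition above the mean of all tested compounds plus 3 SD, set per screening campaign, cut at about 24% in these data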;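 also: plate controls were DMSO alone for no effect and ferristatin control at 100 nM for full effect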
Rpn11 block = inhibitors of human proteasome Rpn11. O00487. human 26S proteasome, Ub4-pepOG fluorescence polarization; 20S core pre-blocked with epoxomicin. inhibition, % at 20 µM. hit rate 0.59% among 360,000. AID 588493;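 active = inhibition at 20 µM, scaled to each plate's controls, above about 33%, limit read from the data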
CTSL1 counter = cathepsin L1 inhibition, PFM18AAP counter-screen; hit rate 0.49% among 300,000; inhibition, % at 5.96 µM; AID 1906; recombinant F. hepatica cathepsin L1, Z-Leu-Arg-MCA fluorescence;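 active = inhibition above the mean of all tested compounds plus 3 SD, set per screening campaign, cut at about 17% in these data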;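 also: 0% = plate median of test compound wells and 100% = 1 µM Z-Phe-Ala-diazomethylketone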
CendR NRP1 mod = modulators of CendR peptide binding to human neuropilin-1. inhibition, % at 25 µM. O14786. AID 602438. hit rate 0.85% among 360,000. FAM-RPARPAR peptide binding to NRP-1, fluorescence polarization;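 active = inhibition or corrected inhibition above about 18%, plus a signal ratio from 0.5 to 1.5, limit read from the data, passing the limit was not always enough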
HNF4A DNA FP = change in binding of human HNF4 alpha to DNA | P41235 | HNF4a-FITC DNA binding, fluorescence polarization, 1 h | activity change, % at 10 µM | hit rate 0.3% among 360,000 | AID 1224865; in the data active = activity change above about 30%, passing the limit was not always enough
PHOSPHO1 block = inhibitors of human PHOSPHO1 phosphatase. Q8TCT1. recombinant PHOSPHO1, absorbance phosphatase assay. inhibition, % at 13.3 µM. hit rate 1.1% among 290,000; in the data active = inhibition above about 60%
Target sequence (Q8TCT1 whole entry, looked up): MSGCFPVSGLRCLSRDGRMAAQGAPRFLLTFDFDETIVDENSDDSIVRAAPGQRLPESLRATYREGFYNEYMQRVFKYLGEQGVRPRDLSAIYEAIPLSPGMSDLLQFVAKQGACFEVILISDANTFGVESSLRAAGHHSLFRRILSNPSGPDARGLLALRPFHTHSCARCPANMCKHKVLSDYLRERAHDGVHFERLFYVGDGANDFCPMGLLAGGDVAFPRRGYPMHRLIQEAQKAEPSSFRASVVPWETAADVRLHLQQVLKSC
HNF4a DNA conf = change in binding of human HNF4 alpha to DNA, retest; shares compounds with HNF4A DNA FP; HNF4A-FITC DNA binding, fluorescence polarization, 1 h; activity change, % at 12.5 µM; hit rate 99% among 210; call rule not given here
Active calls of the source: *.

Results for COc1cc2cc(Oc3ccc4ccc(=O)oc4c3)c(=O)oc2cc1O[C@@H]1O[C@H](CO)[C@@H](O)[C@H](O)[C@H]1O ?
Rpn11 block: -6; CendR NRP1 mod: -49; HNF4A DNA FP: -27

How did O=C(O)c1cccc2c1C(=O)c1ccc(N3CCCCC3)cc1S2(=O)=O do in these assays?
CendR NRP1 mod: -79; HNF4A DNA FP: 43*; HNF4a DNA conf: 43*

What do the screens show for `COc1ccc(F)cc1-c1cc(C(=O)NCc2cc(C(F)(F)F)cc(C(F)(F)F)c2)[nH]n1`?
Rpn11 block: -3; CendR NRP1 mod: 2; HNF4A DNA FP: 1

What do the screens show for `O=C(N/C(=C/c1ccco1)C(=O)N1CCOCC1)c1ccccc1Br`?
TPT1 inhibitor: -5; Rpn11 block: 0; CTSL1 counter: 4; CendR NRP1 mod: 4; HNF4A DNA FP: 4; PHOSPHO1 block: 18

What do the screens show for `COc1ccc2c(c1)C1=NN(/C(C)=C\C(C)=O)C(c3ccccc3)C1CC2` (centres undefined)?
TPT1 inhibitor: 16; Rpn11 block: 26; CTSL1 counter: 10; CendR NRP1 mod: -118; HNF4A DNA FP: 40*; PHOSPHO1 block: 10; HNF4a DNA conf: 53*

Results for COc1ccc2ccc3c(c2c1)N=CC1(O3)N(C)c2ccccc2C1(C)C (centres undefined) ?
TPT1 inhibitor: -4; Rpn11 block: -1; CTSL1 counter: -4; CendR NRP1 mod: 16; HNF4A DNA FP: 0; PHOSPHO1 block: -11

How did O=S(=O)(N/N=C/c1ccccc1OCc1ccc(Cl)cc1)c1ccccc1 do in these assays?
TPT1 inhibitor: 1; Rpn11 block: -4; CTSL1 counter: 1; CendR NRP1 mod: -4; HNF4A DNA FP: 4; PHOSPHO1 block: 12

What do the screens show for `CN(C)S(=O)(=O)c1cc(NC2CC(=O)N(c3ccc(F)cc3)C2=O)ccc1Cl` (centres undefined)?
TPT1 inhibitor: 1; Rpn11 block: -5; CTSL1 counter: -5; CendR NRP1 mod: 5; HNF4A DNA FP: -1; PHOSPHO1 block: 32

What do the screens show for `COc1cc(/C=N/NC(=O)CNc2n[nH]c(=O)[nH]c2=O)ccc1OCc1ccccc1`?
TPT1 inhibitor: -1; Rpn11 block: 6; CTSL1 counter: 4; CendR NRP1 mod: -5; HNF4A DNA FP: 0; PHOSPHO1 block: 1

How did CCOC(=O)c1c(-c2ccc(C)cc2)csc1NC(=O)/C(C#N)=C/c1ccc(O)c(OC)c1 do in these assays?
CendR NRP1 mod: -118; HNF4A DNA FP: 55*; PHOSPHO1 block: 7; HNF4a DNA conf: 62*

How did CCOC(=O)c1c(C)c(C)n2c1NC(=O)C2 do in these assays?
CendR NRP1 mod: -136; HNF4A DNA FP: 57*; HNF4a DNA conf: 65*

What do the screens show for `CCc1nc2c(OCCn3cccc3)cccn2c1N(C)C(=O)CC(C)C`?
Rpn11 block: 2; CendR NRP1 mod: 10; HNF4A DNA FP: -2

What do the screens show for `NC(=O)CC(NC(=O)Cc1ccc(Br)cc1)c1ccc(NC2CCCC2)c([N+](=O)[O-])c1` (centres undefined)?
TPT1 inhibitor: -1; CTSL1 counter: 0; CendR NRP1 mod: -30; HNF4A DNA FP: 50*; PHOSPHO1 block: 25; HNF4a DNA conf: 49*

Results for CCN1/C(=N\N)c2cccc3cccc1c23 ?
TPT1 inhibitor: -3; CTSL1 counter: -2; CendR NRP1 mod: -187; HNF4A DNA FP: 57*; PHOSPHO1 block: -4; HNF4a DNA conf: 72*
